# In PubChem BioAssay AID1619 (SRMLSC, 2009):
# Hit rate of the full screen: of about 220,000 compounds, about 830 (0.38%) were called active.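 How the source made its calls: active means compound inhibiting the enzyme by more than half at any dose during confirmatory dose-response retesting; inconclusive means strong single-dose inhibitors picked by rank but not retested; inactive means the rest.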 Not all results are given here. Potency and affinity values are given separately.
# Target: Leucine aminopeptidase (Plasmodium falciparum (isolate 3D7)) (UniProt Q8IL11)
# Sequence (Q8IL11 whole entry, looked up): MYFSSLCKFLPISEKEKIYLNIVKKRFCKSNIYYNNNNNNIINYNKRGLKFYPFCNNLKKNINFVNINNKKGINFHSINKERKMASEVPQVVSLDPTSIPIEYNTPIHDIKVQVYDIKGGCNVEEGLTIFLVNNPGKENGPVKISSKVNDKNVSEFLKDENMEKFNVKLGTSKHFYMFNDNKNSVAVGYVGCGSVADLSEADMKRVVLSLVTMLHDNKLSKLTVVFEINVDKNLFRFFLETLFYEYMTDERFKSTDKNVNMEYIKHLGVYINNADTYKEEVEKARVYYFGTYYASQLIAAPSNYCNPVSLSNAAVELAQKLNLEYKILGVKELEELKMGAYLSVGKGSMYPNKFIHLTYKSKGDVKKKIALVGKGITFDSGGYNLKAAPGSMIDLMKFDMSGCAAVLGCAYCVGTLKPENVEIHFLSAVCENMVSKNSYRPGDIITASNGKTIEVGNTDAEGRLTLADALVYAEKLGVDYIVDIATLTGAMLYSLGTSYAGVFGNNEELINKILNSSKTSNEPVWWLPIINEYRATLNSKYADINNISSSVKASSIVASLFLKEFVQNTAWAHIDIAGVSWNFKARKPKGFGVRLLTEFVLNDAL
# Test: P. falciparum M17LAP inhibitors, primary screen, biochemical, fluorogenic H-Leu-NHMec substrate, 1536-well (AID 1619);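 further: plate controls were full reaction with DMSO carrier for no effect and no enzyme background for full effect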
# Details: recombinant M17LAP, H-Leu-NHMec fluorogenic kinetic assay; at 30 µM; stronger effect = higher value
row,SMILES,inhibition
1,Cc1ccc(S(=O)(=O)/N=C(\c2ccccc2)N(C)S(=O)(=O)c2ccc(C)cc2)cc1,-10.3% (inactive)
2,Cc1cc(C)cc(NC(=O)C2CCCN(c3nc(C)cc(C)n3)C2)c1 (stereo unspecified),-13.6% (inactive)
3,Cc1cccc(NC(=O)C2CCN(c3nc(C)cc(C)n3)CC2)c1,35.1% (inactive)
4,Cc1cc(C(F)(F)F)nn1CC(=O)NNC(=S)Nc1cccc(Cl)c1,9.62% (inactive)
5,CC1CCC/C(=N\NC(=S)NCc2ccccc2)C1 (stereo unspecified),9.29% (inactive)
6,CCCCOc1ncnc2c1[nH]c1ccc(OC)cc12,-0.91% (inactive)
7,COCCOc1cc2ncnc(N3CCC(C(=O)O)CC3)c2cc1OCCOC,5.32% (inactive)
8,Cc1cc(/C=C(/C#N)c2nc3ccccc3[nH]2)c(C)n1-c1ccccc1C(=O)O,23% (inactive)
9,Cc1cc(/C=C(/C#N)c2nc3ccccc3[nH]2)c(C)n1-c1cccc([N+](=O)[O-])c1,-7.34% (inactive)
10,COc1cccc(N2CCN(C(=S)NCCc3ccccc3)CC2)c1,-3.71% (inactive)
11,CCOc1ccc(S(=O)(=O)NCCCN2CCOCC2)cc1,-8.49% (inactive)
12,Cc1ccc2c(c1)N(C(C)C(=O)NCc1ccccn1)C(=O)CO2 (stereo unspecified),-7.53% (inactive)
13,O=C(CSc1ncnc2scc(-c3ccccc3)c12)Nc1ccc(C(=O)O)cc1,5.99% (inactive)
14,CCc1cc2c(C)ccc(C)c2nc1SCC(=O)Nc1c[nH]c(=O)[nH]c1=O,14.5% (inactive)
15,CCc1cc2ccccc2nc1SCC(=O)Nc1cc(C)on1,4.25% (inactive)
16,COC(=O)CSc1ncnc2scc(-c3ccccc3)c12,-1.19% (inactive)
17,COc1ccccc1NC(=O)CSc1nc2ccccc2cc1Cc1ccccc1,3.65% (inactive)
18,COc1cc(NC(=O)CSc2cc(C)c3cc(C)cc(C)c3n2)c(C(=O)O)cc1OC,15.4% (inactive)
19,COc1cc(NC(=O)CSc2ccccc2)c(C(=O)O)cc1OC,39.3% (inactive)
20,COc1cc(NC(=O)CSc2nccc(C)n2)c(C(=O)O)cc1OC,43.1% (inactive)
21,CCn1c(COc2ccc3c(c2)CCCC3)nnc1SCC(=O)Nc1ccc(C(=O)OC)cc1,5.55% (inactive)
22,Cc1ccc(CNC(=O)C2CC(=O)OC23CCCC3)c(C)c1 (stereo unspecified),6.63% (inactive)
23,CN(C)CCNc1c2c(nc3nnnn13)CCCC2,5.48% (inactive)
24,O=C(NN=C1CCCC1)C1COc2ccccc2O1 (stereo unspecified),0.87% (inactive)

row,SMILES,inhibition
1,O=C(O)C1CC(=O)N(Cc2ccc3c(c2)OCO3)C1 (stereo unspecified),-0.32% (inactive)
2,COC(=O)[C@@]1(Cc2ccc(F)cc2)[C@H]2c3cc(C(=O)N(C)C)n(Cc4c(CO)[nH]cc(C)c4=O)c3C[C@H]2CN1C(=O)c1ccccc1,6.87% (inactive)
3,O=c1cc(NCC2CCCO2)[nH]c(=O)n1-c1ccc(Cl)cc1 (stereo unspecified),3.43% (inactive)
4,C=CCNS(=O)(=O)c1nc(C)c(Cl)c(C)c1C#N,9.01% (inactive)
5,CC(Sc1ncc(C#N)c(N)n1)C(=O)Nc1ccccc1 (stereo unspecified),9.93% (inactive)
6,CCc1nnc(NS(=O)(=O)c2ccc(NC(=O)OC)cc2)s1,6.85% (inactive)
7,CCc1nnc(NS(=O)(=O)c2ccc(N/C=C\C(=O)c3ccc4ccccc4c3)cc2)s1,12.1% (inactive)
8,CCc1nnc(NS(=O)(=O)c2ccc(NC(=O)/C=C/c3ccccc3Cl)cc2)s1,1.04% (inactive)
9,CCc1nnc(NS(=O)(=O)c2ccc(NC(=O)c3cccc4ccccc34)cc2)s1,15% (inactive)
10,CCc1nnc(NS(=O)(=O)c2ccc(NC(=S)NC(=O)/C=C/c3ccc(OC)cc3)cc2)s1,40.7% (inactive)
11,CCc1nnc(NS(=O)(=O)c2ccc(NC(=S)NC(=O)/C=C/c3ccccc3)cc2)s1,23.5% (inactive)
12,CCc1nnc(NS(=O)(=O)c2ccc(NC(=S)NC(=O)/C=C/c3ccc(F)cc3)cc2)s1,53% (inactive)
13,CCc1nnc(NS(=O)(=O)c2ccc(NC(=O)COc3ccc(Cl)c(C)c3)cc2)s1,52.7% (inactive)
14,Cc1ccc(Nc2nnc(SCC(=O)NCCN3C(=O)CSC3=O)s2)cc1C,54.4% (inactive)
15,O=C(NCCc1c[nH]c2ccccc12)c1c(Cl)nc2sccn12,-3.3% (inactive)
16,O=C(NCc1ccncc1)c1cn(-c2ccccc2)nc1-c1cccnc1,9.29% (inactive)
17,CCOC(=O)Cc1nnc(Nc2ccc(C)cc2C)c2ccccc12,-12.3% (inactive)
18,CC(C)CCNC(=O)C1CCC(=O)N1C(C)C (stereo unspecified),-2.71% (inactive)
19,N#CCCN(CC(=O)O)S(=O)(=O)c1ccccc1,-11.6% (inactive)
20,CCc1ccc(C(=O)Nc2nnn(CC)n2)cc1,10.2% (inactive)
21,C1CCCCCC2(CCCCC1)OCC(CN1CCOCC1)O2 (stereo unspecified),1.36% (inactive)
22,Cc1c(C(=O)c2ccccc2)c2ccccn2c1CCc1ccccn1,5.7% (inactive)
23,N#Cc1cccc(NC(=O)COC(=O)c2cccc(N3C(=O)c4ccccc4C3=O)c2)c1,8.44% (inactive)
24,CCCCc1ccc(NC(=O)CN2NS(=O)(=O)c3ccccc3C2=O)cc1,52.6% (inactive)

row,SMILES,inhibition
1,CC1(c2ccccc2)NC(=O)N(CC(=O)Nc2cccc(C#N)c2)C1=O (stereo unspecified),-4.04% (inactive)
2,O=C(CN1NS(=O)(=O)c2ccccc2C1=O)Nc1ccccc1OC(F)F,43.5% (inactive)
3,O=C1CSC(c2cccnc2)N1c1ccc(F)cc1 (stereo unspecified),9.53% (inactive)
4,CC(=O)Nc1ccc(CN2CCCC(CO)(Cc3ccccc3C)C2)cc1 (stereo unspecified),-0.77% (inactive)
5,Nc1nc2n(n1)C(c1ccco1)CC(c1ccc(Cl)cc1)N2 (stereo unspecified),-19.4% (inactive)
6,Cc1cccc(OC(=O)C2C(c3ccccc3)C(C(=O)O)C2c2ccccc2)c1 (stereo unspecified),33.4% (inactive)
7,COc1ccc(/C=C2/SC(=O)NC2=O)cc1,25.1% (inactive)
8,Nc1c(-c2cccc(Cl)c2)cnn1-c1cccc(C(F)(F)F)c1,5.43% (inactive)
9,COc1ccc(OC)c(NC(=O)C2CCCC2)c1,-9.43% (inactive)
10,CCOc1ccc(NC(=O)C2C3CCC4C(CCC32)C4(Cl)Cl)cc1 (stereo unspecified),9.32% (inactive)
11,C=C1C(C(=O)Nc2ccc(OCC)cc2)C1C(=O)Nc1ccc(OCC)cc1 (stereo unspecified),-7.51% (inactive)
12,COc1ccc(OC)c(NC(=O)C2CCCCC2)c1,5.19% (inactive)
13,CC(=O)NC(=O)NC1OC(=O)C(Cl)=C1Cl (stereo unspecified),4.19% (inactive)
14,Cn1nc(C(=O)NCCOc2ccccc2)c2ccccc2c1=O,-0.35% (inactive)
15,CCOC(=O)C(CSCC(=O)c1ccc(Cl)cc1)NC(=O)OC(C)(C)C (stereo unspecified),25.7% (inactive)
16,CCOC(=O)CSCC(NC(=O)OC(C)(C)C)C(=O)OCC (stereo unspecified),0.56% (inactive)
17,CCN(CC)S(=O)(=O)c1ccc(N)cc1,11.4% (inactive)
18,CCCSc1ccc(C(=O)Nc2ccc(Cl)cc2)cn1,-6.5% (inactive)
19,COc1ccc(-n2c(C)cc(/C=C(\C#N)C(=O)NCc3ccco3)c2C)cc1,-8.8% (inactive)
20,Cc1cc(/C=C(\C#N)C(=O)NCc2ccco2)c(C)n1-c1cccnc1,20.4% (inactive)
21,Cc1ccc(-n2c(Cc3cccn3C)nnc2SCC(=O)NCc2ccco2)cc1,20.7% (inactive)
22,Cc1ccc(Cn2ccc(C3CC3)n2)cc1,-1.75% (inactive)
23,COC(=O)C1=C(O)C2(C(=O)O)CC(C(=O)OC)=C(O)C(C(=O)O)(C1)C2,-3.67% (inactive)
24,CC(=O)NC1(C(=O)O)CCCC1,9.39% (inactive)

row,SMILES,inhibition
1,Cc1ccc(S(=O)(=O)NCCCCCC(=O)Nc2ccccc2)cc1,3.08% (inactive)
2,CCN1C(=O)/C(=C2/C=Cc3ccccc3N2CC)SC1=S,-0.63% (inactive)
3,CCCc1[nH]nc2c1C(c1ccsc1)C(C#N)=C(N)O2 (stereo unspecified),2.74% (inactive)
4,Cc1[nH]nc2c1C(CC(C)C)C(C#N)=C(N)O2 (stereo unspecified),14.9% (inactive)
5,CCc1[nH]nc2c1C(c1cccnc1)C(C#N)=C(N)O2 (stereo unspecified),11.3% (inactive)
6,CC(C)CC1C(C#N)=C(N)Oc2n[nH]c(-c3cccs3)c21 (stereo unspecified),73.3% (inactive)
7,N#CC1=C(N)Oc2n[nH]c(-c3ccccc3)c2C1c1ccncc1 (stereo unspecified),62.5% (inactive)
8,Cc1[nH]nc2c1C(c1ccsc1)C(C#N)=C(N)O2 (stereo unspecified),29.4% (inactive)
9,CC(C)(C)c1[nH]nc2c1C(c1cccnc1)C(C#N)=C(N)O2 (stereo unspecified),5.24% (inactive)
10,CCCc1[nH]nc2c1C(c1ccncc1)C(C#N)=C(N)O2 (stereo unspecified),30.1% (inactive)
11,CO/N=C/NC(=O)c1c(OC)ccnc1Oc1ccccc1,6.63% (inactive)
12,CSCCC(NC(=O)c1ccc([N+](=O)[O-])cc1Cl)C(=O)OCC(=O)N(C)C (stereo unspecified),-3.36% (inactive)
13,O=C(Nc1ccccc1C(=O)N1CCOCC1)C1CCCO1 (stereo unspecified),-7.06% (inactive)
14,CCCc1[nH]nc2c1C(Cc1ccccc1)C(C#N)=C(N)O2 (stereo unspecified),28.5% (inactive)
15,Cc1ccc(-c2ccc(C3C(C#N)=C(N)Oc4n[nH]c(C)c43)o2)cc1 (stereo unspecified),15.7% (inactive)
16,Cc1[nH]nc2c1C(CCc1ccccc1)C(C#N)=C(N)O2 (stereo unspecified),68.1% (inactive)
17,Cc1ccc(C2C(C#N)=C(N)Oc3n[nH]c(C)c32)cc1 (stereo unspecified),52.9% (inactive)
18,CCCc1[nH]nc2c1C(c1cccnc1)C(C#N)=C(N)O2 (stereo unspecified),9.46% (inactive)
19,CC(C)c1[nH]nc2c1C(c1cccnc1)C(C#N)=C(N)O2 (stereo unspecified),13.5% (inactive)
20,CCCc1[nH]nc2c1C(c1ccc(O)c(OC)c1)C(C#N)=C(N)O2 (stereo unspecified),29.1% (inactive)
21,COC(=O)Cc1[nH]nc2c1C(c1ccc(O)c(OC)c1)C(C#N)=C(N)O2 (stereo unspecified),17.1% (inactive)
22,CC(C)NC(=O)/C=C/C(=O)O,-17.6% (inactive)
23,CCn1c(NCc2ccco2)nc2ccccc21,3.48% (inactive)
24,Cc1cc(C)cc(OCC(=O)OCC(=O)c2ccc3c(c2)NC(=O)CO3)c1,-0.31% (inactive)
